In the supplement of paper PMC13380429:

Test system: Vero E6 infected with SARS-CoV-2
Assay: inhibition of SARS-CoV-2 cytopathic effect; higher = more antiviral protection, active = above 15
Conditions: 48 h

Measured: inhibition of SARS-CoV-2 cytopathic effect

CCc1cc2c(cc1CC)CC(NC[C@H](O)c1ccc(O)c3[nH]c(=O)ccc13)C2 [indacaterol]
inactive: 1 nM -4.02% | 8.33 nM -0.7% | 100 nM -0.83% | 833.33 nM -1.99% | 10000 nM -2.01%

C[C@@H](CN)CC(=O)O [3-methyl-GABA]
inactive: 1 nM 0.49% | 8.33 nM 0.52% | 100 nM 1.28% | 833.33 nM 1.08% | 10000 nM -0.34%

Clc1ccc(C(Cn2ccnc2)OCc2c(Cl)cccc2Cl)c(Cl)c1 (stereo not given) [isoconazole]
inactive: 1 nM 0.43% | 8.33 nM 0.08% | 100 nM 1.75% | 833.33 nM 1.3% | 10000 nM -2.37%

CCCN(C/C=C/I)[C@H]1CCc2ccc(O)cc2C1 [7-hydroxy-PIPAT]
inactive: 1 nM -0.76% | 8.33 nM 0.14% | 100 nM -1.03% | 833.33 nM -0.19% | 10000 nM -1.39%

CC[C@H]1[C@@H](O)[C@@H]2[C@H](CC[C@]3(C)[C@@H]([C@H](C)CCC(=O)O)CC[C@@H]23)[C@@]2(C)CC[C@@H](O)C[C@@H]12 [obeticholic-acid]
inactive: 1 nM 0.365% | 8.33 nM 1.41% | 100 nM 1.03% | 833.33 nM 2.73% | 10000 nM 1.65%

CCN(CC)CCOC(=O)C(c1ccccc1)c1ccccc1 [adiphenine]
inactive: 1 nM -1.11% | 8.33 nM -0.19% | 100 nM 2.09% | 833.33 nM 1.64% | 10000 nM -0.25%

NS(=O)(=O)c1cc(C2(O)NC(=O)c3ccccc32)ccc1Cl (stereo not given) [chlorthalidone]
inactive: 1 nM -0.87% | 8.33 nM -0.18% | 100 nM 4.69% | 833.33 nM -3.83% | 10000 nM -3.63%

CNC1CC(N)C(O)C(OC2OC(CO)C(O)C3OC4(OC(C(N)CO)C(O)C(O)C4O)OC23)C1O (stereo not given) [Hygromycin B]
inactive: 1 nM -0.42% | 8.33 nM -1.63% | 100 nM -0.49% | 833.33 nM -1.13% | 10000 nM 1.46%

CN1CCN(c2nc(C3=C(c4c[nH]c5ccccc45)C(=O)NC3=O)c3ccccc3n2)CC1 [sotrastaurin]
inactive: 1 nM 0.12% | 8.33 nM 1.74% | 100 nM -0.57% | 833.33 nM -1.82% | 10000 nM 4.89%

CC1=C(C(=O)OC2CCCCC2)C(c2ccc([N+](=O)[O-])cc2)C2=C(CC(C)(C)CC2=O)N1 (stereo not given)
active: 10000 nM 23.1%
inactive: 1 nM -1.14% | 8.33 nM -1.2% | 100 nM -1.86% | 833.33 nM 1.14%

NC(=O)NCCC[C@H](N)C(=O)O [L-citrulline]
inactive: 1 nM 0.06% | 8.33 nM -1.99% | 100 nM 1.8% | 833.33 nM 2.58% | 10000 nM 1.61%

COc1cc(/C=C/C(=O)N2CCN(CC(=O)N3CCCC3)CC2)cc(OC)c1OC [cinepazide]
inactive: 1 nM 5.93% | 8.33 nM 5.29% | 100 nM 8.11% | 833.33 nM -1.14% | 10000 nM 0.17%

CC(CC(C(N)=O)(c1ccccc1)c1ccccc1)N(C)C (stereo not given) [aminopentamide]
inactive: 1 nM -1.11% | 8.33 nM -1.56% | 100 nM -1.71% | 833.33 nM 0.24% | 10000 nM -0.57%

CCOC(=O)c1cnc2c(cnn2CC)c1NN=C(C)C [etazolate]
inactive: 1 nM -0.85% | 8.33 nM 4.04% | 100 nM 0.13% | 833.33 nM 1.35% | 10000 nM -1.47%

CC(C)=CCC[C@](C)(O)[C@@H]1CC=C(C)CC1 [levomenol]
inactive: 1 nM 0.81% | 8.33 nM 4.97% | 100 nM 5.57% | 833.33 nM 3.97% | 10000 nM 0.76%

C[C@@H]1CN(Cc2ncccn2)C[C@H]1c1nc2c(cnn2C2CCOCC2)c(=O)[nH]1
inactive: 1 nM -1.78% | 8.33 nM 1.47% | 100 nM -0.33% | 833.33 nM 1.24% | 10000 nM -2.82%

O=C(C1CC1)N1CC[C@@H](Cc2n[nH]c(=O)n2-c2ccc(-c3ccc4occc4c3)cc2)C1
inactive: 1 nM -1.12% | 8.33 nM -1.14% | 100 nM -1.43% | 833.33 nM -0.64% | 10000 nM -4.48%

Cc1ccccc1C(=O)Nc1ccc(C(=O)N2CCCC(O)c3cc(Cl)ccc32)c(C)c1 (stereo not given) [tolvaptan]
inactive: 1 nM 1.52% | 8.33 nM 1.94% | 100 nM 0.74% | 833.33 nM -1.55% | 10000 nM 1.54%

CCOC(=O)Nc1ccc(NCc2ccc(F)cc2)nc1N [flupirtine]
inactive: 1 nM 0.67% | 8.33 nM 0.58% | 100 nM -1.4% | 833.33 nM 0.07% | 10000 nM 1.37%

CCOC(=O)[C@@H](N)Cc1ccc(-c2cc(O[C@H](c3ccc(Cl)cc3-n3ccc(C)n3)C(F)(F)F)nc(N)n2)cc1 [telotristat-ethyl]
inactive: 1 nM -0.32% | 8.33 nM 2.88% | 100 nM -1.08% | 833.33 nM 4.77% | 10000 nM 2.26%

CCn1c(N)c(C(=O)NC)c(=O)c2ccc(C#C[C@@](C)(O)COC)nc21
inactive: 1 nM 0.13% | 8.33 nM -0.62% | 100 nM -1.69% | 833.33 nM 0.68% | 10000 nM 6.9%

O=C1NC(=O)c2c1c1c3ccccc3[nH]c1c1[nH]c3ccccc3c21 [arcyriaflavin-a]
inactive: 1 nM -5.59% | 8.33 nM -1.16% | 100 nM -3.16% | 833.33 nM -3.59% | 10000 nM -10.1%

OCc1ccccc1O [salicyl-alcohol]
inactive: 1 nM -0.86% | 8.33 nM -1.41% | 100 nM 0.06% | 833.33 nM 4.76% | 10000 nM 0.29%

CN(C)c1ccc(/C=C2\CCCN=C2c2cccnc2)cc1 [DMAB-anabaseine]
inactive: 1 nM -2.66% | 8.33 nM -1.76% | 100 nM 0.68% | 833.33 nM 4.31% | 10000 nM -5.07%

CCn1cc(C(=O)O)c(=O)c2cnc(N3CCNCC3)nc21 [pipemidic-acid]
inactive: 1 nM 0.65% | 8.33 nM 2.63% | 100 nM 1.17% | 833.33 nM -0.86% | 10000 nM 1.68%

N[C@@H]1CONC1=O [cycloserine-(D)]
inactive: 1 nM -2.12% | 8.33 nM -4.07% | 100 nM -2.78% | 833.33 nM -4.11% | 10000 nM -3.61%

O=C(O)CCNc1cc(N2CCc3ccccc3CC2)nc(-c2cccnc2)n1
inactive: 1 nM 0.26% | 8.33 nM 0.62% | 100 nM 1.71% | 833.33 nM 0.35% | 10000 nM -0.17%

CCOc1c(N2CCOCC2)cnn(C)c1=O [emorfazone]
inactive: 1 nM -7.19% | 8.33 nM -6.29% | 100 nM -2.95% | 833.33 nM -0.94% | 10000 nM 0.67%

CCNCC(O)c1cccc(O)c1 (stereo not given) [etilefrine]
inactive: 1 nM -0.51% | 8.33 nM 2.79% | 100 nM -0.96% | 833.33 nM -0.19% | 10000 nM 1.89%

CCOc1ccc(-n2c([C@@H](C)N(Cc3cccnc3)C(=O)Cc3ccc(OC(F)(F)F)cc3)nc3ncccc3c2=O)cc1 (racemic)
inactive: 1 nM 0.51% | 8.33 nM 2.23% | 100 nM 0.96% | 833.33 nM 1.88% | 10000 nM -1.62%

COC(=O)Nc1nc2cc(C(=O)c3ccc(F)cc3)ccc2[nH]1 [flubendazole]
inactive: 1 nM -1.07% | 8.33 nM 0.53% | 100 nM 0.32% | 833.33 nM 0.07% | 10000 nM -2.34%

COc1cccc(OCCCN)c1-c1cc(Nc2cnc(C#N)cn2)n[nH]1
inactive: 1 nM -0.1% | 8.33 nM 0.79% | 100 nM -1.17% | 833.33 nM -4.06% | 10000 nM -3.92%

O=[N+]([O-])c1nccn1CC(O)CN1CCCCC1 (stereo not given) [pimonidazole]
inactive: 1 nM 0.08% | 8.33 nM 0.87% | 100 nM 1.45% | 833.33 nM 2.08% | 10000 nM -0.59%

O=c1cc(N2CCNCC2)oc2c(-c3ccccc3)cccc12
inactive: 1 nM 0.61% | 8.33 nM -3.07% | 100 nM -0.37% | 833.33 nM 0.12% | 10000 nM 1.5%

Cc1ccc(Cl)c(OCC(O)CNC(C)(C)C)c1 (stereo not given) [bupranolol]
inactive: 1 nM 1.32% | 8.33 nM -0.4% | 100 nM -5.32% | 833.33 nM -1.98% | 10000 nM -0.94%

CC(=O)O[C@]1(C(C)=O)CC[C@H]2[C@@H]3C[C@H](C)C4=CC(=O)CC[C@]4(C)[C@H]3CC[C@@]21C [medroxyprogesterone-acetate]
inactive: 1 nM 1.02% | 8.33 nM 0.71% | 100 nM -1.14% | 833.33 nM 2.58% | 10000 nM 6.49%

CCN(CC)CCOC(=O)C(c1ccccc1)C1CCCCC1 (stereo not given) [drofenine]
inactive: 1 nM -1.59% | 8.33 nM 1.9% | 100 nM -1.61% | 833.33 nM -1.42% | 10000 nM 1.22%

COc1cc(N2CCOCC2)ccc1Nc1ncc(Cl)c(Nc2ccccc2NS(C)(=O)=O)n1
inactive: 1 nM 0.93% | 8.33 nM 2.59% | 100 nM 2.32% | 833.33 nM -2.21% | 10000 nM -13.2%

N[C@@H]1CCN(c2cccnc2)C1
inactive: 1 nM 0.23% | 8.33 nM 0.19% | 100 nM 1.46% | 833.33 nM 2.41% | 10000 nM 3.85%

COc1ccc2[nH]c([S+]([O-])Cc3ncc(C)c(OC)c3C)nc2n1 (stereo not given) [tenatoprazole]
inactive: 1 nM -9.92% | 8.33 nM -12.8% | 100 nM -7.87% | 833.33 nM -11.3% | 10000 nM 2.26%
